Tau fluor counter: Counterscreen qHTS for Inhibitors of Tau Fibril Formation, Fluorescence Polarization; tau K18 P301L Alexa594 fluorescence, heparin fibrillization; Potency, µM (top dose mostly 57.7 µM), without a hit: at the top dose activity change, negative = decrease; hit rate 0.93% among 280,000; further: nearly all actives have a fitted effect of over 55% in size
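Human K18 P301L tau (15 uM unlabeled plus 0.24 uM Alexa 594-labeled, final) in 100 mM sodium acetate pH 7 was mixed with compound and 20 uM heparin and incubated 6 hr at 37 C.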
PLK1 PBD inh: qHTS for Inhibitors of PLK1-PDB (polo-like kinase 1 - polo-box domain): Primary Screen | AID 720504, 2013 | Plk1 PBD binding of FITC phosphopeptide, fluorescence polarization | hit rate 2.8% among 360,000 | Serine/threonine-protein kinase PLK1 (Homo sapiens), P53350 | Potency, µM, without a hit: max response, negative = inhibition, most hits filed as inhibitors; further: series mostly up to about 57 µM; nearly all actives have a fitted effect of over 65% in size
Target sequence (P53350 whole entry, looked up, the tested form may be a part): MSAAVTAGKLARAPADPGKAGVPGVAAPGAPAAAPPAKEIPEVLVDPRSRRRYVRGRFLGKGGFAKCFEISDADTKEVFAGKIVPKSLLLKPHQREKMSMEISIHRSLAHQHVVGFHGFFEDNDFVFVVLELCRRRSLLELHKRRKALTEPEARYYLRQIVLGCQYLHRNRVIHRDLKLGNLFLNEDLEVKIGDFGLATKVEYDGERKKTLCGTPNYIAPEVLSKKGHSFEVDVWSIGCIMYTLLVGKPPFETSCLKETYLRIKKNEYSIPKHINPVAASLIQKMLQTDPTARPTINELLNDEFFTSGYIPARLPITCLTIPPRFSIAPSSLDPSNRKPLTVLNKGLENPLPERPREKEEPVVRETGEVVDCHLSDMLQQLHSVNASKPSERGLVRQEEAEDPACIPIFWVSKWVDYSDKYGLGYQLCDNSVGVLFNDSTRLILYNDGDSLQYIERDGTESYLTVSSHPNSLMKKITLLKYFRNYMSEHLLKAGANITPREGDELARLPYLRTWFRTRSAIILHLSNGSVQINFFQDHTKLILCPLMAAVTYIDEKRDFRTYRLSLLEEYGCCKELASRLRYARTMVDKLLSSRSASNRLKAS
Tau fibril FP: qHTS for Inhibitors of Tau Fibril Formation, Fluorescence Polarization; K18 P301L tau heparin fibrillization, Alexa594 FP, 6 h; Potency, µM (doses to about 57.7 µM), without a hit: at the top dose activity, negative = inhibition, most hits filed as inhibitors; hit rate 0.39% among 280,000; Microtubule-associated protein tau (Homo sapiens), P10636; further: nearly all actives have a fitted effect of over 55% in size
Target sequence (P10636 561-689 P618L limits assumed): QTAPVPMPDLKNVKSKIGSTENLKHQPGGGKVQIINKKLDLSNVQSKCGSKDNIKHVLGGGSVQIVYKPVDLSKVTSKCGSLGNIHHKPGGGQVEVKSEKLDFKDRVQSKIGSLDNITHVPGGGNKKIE
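Compound effects on tau fibrillization are measured by Alexa 594 fluorescence polarization (ex 555, em 632 nm). K18 P301L tau is used at 15 uM with 0.24 uM labeled tracer, and 20 uM heparin induces aggregation over 6 hr at 37 C.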
VDR inh: Inhibitors of the vitamin D receptor (VDR): qHTS; Potency, µM, inactives show max response, negative = inhibition, most hits filed as inhibitors; AID 504847, 2011; hit rate 0.93% among 400,000; VDR-SRC2-3 peptide fluorescence polarization, 2 h
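Two reagent solutions held at 4 deg C in the dark were dispensed, compounds pinned at 23 nl, and the mixture incubated 2 h at room temperature. Read-out: fluorescence polarization of VDR–SRC2-3 peptide binding.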
Sfp inh: qHTS Assay for Inhibitors of Bacillus subtilis Sfp phosphopantetheinyl transferase (PPTase). 4'-phosphopantetheinyl transferase ffp (Bacillus subtilis), Q9F4F7. Potency, µM, inactives show largest response in the series, negative = inhibition, usual class: inhibitors. Biochemical Sfp PPTase activity, qHTS. AID 1490, 2009. hit rate 3.5% among 310,000;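 further: the enzyme is Sfp with the accession as filed and its product quenches rhodamine fluorescence; 0% = enzyme reaction without inhibitor and -100% = no enzyme wells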
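Sfp 15 nM + cpd, 15 min RT; start w/ rhodamine-CoA 5 uM, BHQ-2-YbbR 12.5 uM (final); 50 mM Hepes pH 7.6, 10 mM MgCl2, 0.01% NP-40, 0.01% BSA; read 525/598 nm at 0 and 30 min.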
Tau ThT inhib: qHTS for Inhibitors of Tau Fibril Formation, Thioflavin T Binding. Microtubule-associated protein tau (Homo sapiens), P10636. recombinant tau K18 P301L, heparin-induced fibrillization, ThT fluorescence. Potency, µM (series often up to 57.4 µM), for inactives: top-dose activity, negative = inhibition, most hits filed as inhibitors. hit rate 2.1% among 270,000. AID 1460, 2008; further: nearly all actives have a fitted effect of over 55% in size
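Fibril formation assay: tau K18 P301L at 15 uM with trace Alexa 594 label, heparin inducer 20 uM, pH 7 sodium acetate buffer, 37 C for 6 hr; endpoint ThT signal.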
* = called active by the depositor; ? = inconclusive; . = not tested or not shown; [ ] = dose if it differs, or a comment. In the library only some 6% were active in any assay of this set; here they are far more common. The call rests on the fitted dose curve; in most records, active means well fitted curve in the direction sought with a large enough effect; inconclusive means small, poorly fitted or top-dose-only effect, or another doubt; inactive means no such curve, though single readings can be large; an effect the other way counts as inactive or inconclusive. Unless noted, on the % scale 0 is the no-effect control and ±100 the full control effect; potency means the concentration at half of the fitted maximal effect.

SMILES	Tau fluor counter	PLK1 PBD inh	Tau fibril FP	VDR inh	Sfp inh	Tau ThT inhib
C/C(=N/Nc1nc(-c2ccccc2F)nc2ccccc12)c1ccccc1O	?	4.9%	6.4%	-11.3%	-29.3%	10µM*
O=C(NCc1cc(C(F)(F)F)ccc1Cl)c1cccc2c1C(=O)c1ccc(N3CCC(Cc4ccccc4)CC3)cc1S2(=O)=O	.	23.8µM*	.	-7.9%	.	.
COc1ccc(CN2CCN(Cc3c[nH]c4ccccc34)CC2)cc1	.	-12.5%	.	8.4%	50.1µM*	.
COc1ccc(C2Nc3ccccc3C(=O)N2Cc2ccco2)cc1COc1ccc(F)cc1 (stereo not drawn)	-7.5%	-19.2%	0.4%	-4.6%	39.8µM*	-7.3%
Cc1ccc(-n2ccnc2SCC(=O)N(CC(C)C)C2CCS(=O)(=O)C2)c(C)c1 (stereo not drawn)	-4.8%	10.6µM*	-2.7%	?	0.1%	-5.4%
CCCOC(=O)C1=C(C)NC2=C(C(=O)CCC2)C1c1cccs1 (stereo not drawn)	-2.9%	-5.8%	-1.4%	-4.6%	9.6%	-3.8%
O=C(N/N=C/c1sc(N2CCCCC2)nc1-c1cccs1)C1CC1	?	-14.1%	1.9%	-7.6%	56.2µM*	?
CC(C)Cn1c(=S)[nH]c2cc(Cl)ccc21	-11.4%	23.8µM*	-8.8%	-17.3%	-29.7%	4.3%
CN(C)Cc1ccccc1-c1cncnc1Nc1ccccc1	.	.	.	-4.1%	11.0%	.
CN1CCN(c2ncnc3c2ncn3[C@H]2CN(Cc3ccco3)C[C@@H](CO)O2)CC1	.	-6.2%	.	.	.	.
COc1ccc(C2CC(=O)c3cnc(N4CCN(Cc5ccccc5)CC4)nc3C2)cc1 (stereo not drawn)	-20.8%	21.2µM*	2.8%	-26.7%	-21.5%	-19.9%
CCOc1cc(C2CC(=O)NC(SCC)=C2C#N)ccc1O (stereo not drawn)	-7.8%	0.9%	-2.5%	3.8%	4.2%	-5.2%
CCOC(=O)C1=C(C)N=c2s/c(=C\c3ccc(O)c([N+](=O)[O-])c3)c(=O)n2C1c1ccccc1OC (stereo not drawn)	.	?	.	-2.5%	-11.6%	.
O=C(NC(=S)Nc1nc2ccc(F)cc2s1)c1ccco1	5.9%	-3.7%	9.1%	18.8%	56.2µM*	2.3%
COc1ccc(NCc2cccn2-c2nnc(N3CCOCC3)s2)cc1OC	-6.6%	.	4.0%	9.5%	.	-13.5%
CC1(C)CC(=O)C2=C(C1)NCN(Cc1ccc3c(c1)OCO3)C2	-1.6%	26.7µM*	-1.9%	-7.7%	4.5%	-6.0%
CCN(CC)c1cc2c(cc1F)c(=O)c(S(=O)(=O)c1ccc(OC)cc1)cn2Cc1ccccc1	-16.2%	.	-7.5%	14.0%	.	-13.7%
CC(C1CC1)N(Cc1ccccc1)C(=S)Nc1cccc(C(F)(F)F)c1 (stereo not drawn)	-16.1%	29.9µM*	-7.2%	-18.9%	-5.8%	-5.5%
COc1cc(/C=C2/C(=N)N3C(=NC2=O)SN=C3S(C)(=O)=O)ccc1OS(=O)(=O)c1ccccc1	.	.	.	.	-18.4%	.
COc1ccc(Cl)cc1-c1cc(C(=O)Nc2ccc(C)c(NS(C)(=O)=O)c2)[nH]n1	.	-13.2%	.	.	.	.
COCCCn1c(SCC(N)=O)nnc1-c1ccccc1	9.9%	-10.9%	-1.3%	2.2%	1.5%	13.0%
CCc1ccccc1Nc1nn2c(=O)c3ccc(C(=O)NC4CCCCC4)cc3nc2s1	-14.6%	.	-13.8%	1.3%	.	2.6%
O=C(Cc1cccc2ccccc12)Nc1ccc(OC(F)F)c(Cl)c1	?	-2.5%	?	-18.9%	6.3%	4.4%
CCc1ccc([C@@H]2C[C@H]3[C@@H](CN2S(=O)(=O)c2ccc(C)cc2)C(=O)C[C@@H](c2ccc(C)cc2)N3S(=O)(=O)c2ccc(C)cc2)cc1	.	-4.5%	.	.	.	.
CC1CCCCN1C(=O)c1cccc(NC2=C(Cl)C(=O)N(Cc3ccccc3)C2=O)c1 (stereo not drawn)	.	-4.3%	.	-18.5%	.	.
SMILES	Tau fluor counter	PLK1 PBD inh	Tau fibril FP	VDR inh	Sfp inh	Tau ThT inhib
COC1=C(Nc2ccc(C)cc2)C(=O)c2ccccc2C1=O	?	-11.1%	?	?	-26.0%	8.91µM*
C=CCOc1ccccc1C1C2=C(CC(C)(C)CC2=O)Nc2c1c(=O)n(C)c(=O)n2C (stereo not drawn)	-1.3%	-10.6%	-0.7%	-9.3%	8.4%	-10.9%
Cc1ccc(NCc2nnc(SCC(N)=O)n2CC2CCCO2)c(C)c1 (stereo not drawn)	3.6%	29.9µM*	6.0%	-12.2%	12.6%	-3.2%
CC(=O)N(Cc1ccc(F)cc1)C1=C(NCCc2ccccc2)C(=O)c2ccccc2C1=O	?	0.9%	?	14.9%	-11.0%	28.2µM*
O=C(N/C(=C/c1ccco1)C(=O)N1CCc2ccccc21)c1ccco1	-15.6%	-10.2%	?	-8.9%	39.8µM*	?
COc1ccc(OC)c(S(=O)(=O)N2Cc3ccccc3CC2C(=O)Nc2ccc(C(C)=O)cc2)c1 (stereo not drawn)	?	.	-12.5%	9.4%	.	-8.9%
CCCn1nc(NC(=O)c2cccc(Cl)c2)c2cc3cccc(C)c3nc21	-12.5%	.	-16.7%	10.3%	.	1.6%
O=C1C2=C(c3ccccc31)[N+](=O)C1CCCCC1N2[O-] (stereo not drawn)	-25.7%	?	?	?	-13.9%	15.8µM*
CCOc1ccc(S(=O)(=O)Nc2cc3c(C(=O)OCc4ccccc4)c(C)oc3c3ccccc23)cc1	-26.8%	.	-11.2%	-21.0%	.	2.9%
NS(=O)(=O)c1ccc(N/N=C/c2ccc[nH]2)c([N+](=O)[O-])c1	?	-11.2%	-5.9%	0.2%	-6.6%	7.94µM*
Cc1ccccc1NC(=S)Nc1ccccn1	-9.7%	?	-2.0%	-7.2%	56.2µM*	-6.9%
Cc1nc(Nc2cc(F)ccc2C)c2nnn(Cc3ccccc3)c2n1	.	23.8µM*	.	?	-50.7%	.
CCOC(=O)CNC(=O)CSc1nnc(-c2ccco2)n1N	-0.5%	0.3%	-4.3%	14.5%	-3.4%	2.1%
CCN=c1sc(C(=O)NCCc2ccccc2)cc(=O)n1CC	-10.2%	-16.8%	-7.1%	?	56.2µM*	?
O=C(CCl)N1c2ccccc2SCC1c1ccccc1 (stereo not drawn)	.	2.99µM*	.	?	-1.5%	.
COc1ccc(C2=NC(C)(C)N(CC(=O)Nc3cccc(C)c3)C2=O)cc1	-13.8%	.	-3.5%	9.7%	.	-2.1%
O=C(c1ccc2c(c1)N(Cc1ccccc1F)C(=O)c1ccccc1S2(=O)=O)N1CCN(c2ccccc2F)CC1	-17.0%	.	0.3%	-23.0%	.	-4.9%
O=c1c(N2CCN(c3cccc(C(F)(F)F)c3)CC2)csc2ccccc12	-16.4%	.	1.1%	10.1%	.	?
C/C=C/Cn1c(SCc2ccc(C)cc2)nc2c1c(=O)[nH]c(=O)n2C	0.3%	21.2µM*	-4.1%	?	-17.5%	-1.5%

Screens: PubChem BioAssay, National Center for Advancing Translational Sciences (NCATS)
